Screening results deposited in PubChem by several laboratories.
tim23-1 inh – tim23-1 yeast growth inhibition; 330,000 compounds, 1.3% hits; S. cerevisiae tim23-1 growth, BacTiter-Glo luminescence, 24 h; inhibition, % at 20 µM;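 active = growth inhibition of the mutant yeast at or above 50%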;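 also: temperature-sensitive mutant grown at 25 °C; plate controls were DMSO-treated mutant yeast for no effect and medium wells lacking yeast for full effect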
TIM10 inh – TIM10 yeast growth inhibition; S. cerevisiae TIM10 strain growth, BacTiter-Glo luminescence, 24 h; inhibition, % at 10 µM; 330,000 compounds, 1.4% hits;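 active = inhibition of 40% or more at the single tested concentration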;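 also: wild-type TIM10 isogenic control strain grown at permissive 25 °C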
tim10-1 inh – inhibits growth of tim10-1 mutant yeast | S. cerevisiae tim10-1 ts strain growth, BacTiter-Glo, 24 h | inhibition, % at 20 µM | 330,000 compounds, 2.2% hits | AID 463190;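 active = inhibition of at least 40%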;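 also: mutant grown at 25 °C; 0% = DMSO wells with yeast and 100% = wells holding no yeast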
Beta2AR agonist – activates human beta-2 adrenergic receptor causing internalization; Am2.2-beta2AR cells, FAP receptor internalization, flow cytometry; response, % (no concentration beside the values); AID 504454; 340,000 compounds, 0.43% hits; P07550;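 active = response above a set limit, near 3 SD of response in nonfluorescent compounds, cut at about 42% in these data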
Target sequence (P07550 whole entry, looked up): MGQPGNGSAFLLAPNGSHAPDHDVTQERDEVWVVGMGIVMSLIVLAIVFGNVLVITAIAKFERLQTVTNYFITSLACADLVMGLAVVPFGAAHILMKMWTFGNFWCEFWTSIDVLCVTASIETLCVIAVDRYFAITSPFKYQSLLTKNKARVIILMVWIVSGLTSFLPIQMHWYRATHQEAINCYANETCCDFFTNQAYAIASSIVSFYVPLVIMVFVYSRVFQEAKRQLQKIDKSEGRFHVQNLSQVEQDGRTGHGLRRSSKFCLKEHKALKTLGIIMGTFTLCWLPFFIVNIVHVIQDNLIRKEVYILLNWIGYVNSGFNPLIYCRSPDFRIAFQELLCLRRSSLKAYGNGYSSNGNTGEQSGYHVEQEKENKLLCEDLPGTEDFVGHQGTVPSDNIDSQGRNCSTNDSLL
PfHsp90 set2 – reduces growth (ATP signal) of yeast expressing P. falciparum Hsp90; 310,000 compounds, 0.32% hits; AID 504621; S. cerevisiae expressing PfHsp90, BacTiter-Glo ATP, 48 h; yeast lacking PDR1 and PDR3 efflux regulators; inhibition, % at 9.4 µM;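 active = every replicate shows inhibition above about 80%, whatever the replicate mean, limit read from the data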;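 also: 0% = DMSO neutral controls and 100% = 20 µM radicicol positive controls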
tim23-1 confirm – confirmation of tim23-1 mutant yeast growth inhibitors; shares compounds with tim23-1 inh; S. cerevisiae tim23-1 growth, BacTiter-Glo luminescence, 24 h; inhibition, % at 20 µM; 4,400 compounds, 83% hits; AID 463218;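 active = inhibition above about 39% in either of two replicate wells at 20 µM, limit read from the data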;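 also: temperature-sensitive tim23-1 mutant grown at 25 °C; 0% = DMSO wells with yeast and 100% = medium wells without yeast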
* hit, by the source's call; / = not tested or not shown; + = active, no number. The list is not random: actives were taken first. Their share in the collection is about 3.8%.

SMILES	tim23-1 inh	TIM10 inh	tim10-1 inh	Beta2AR agonist	PfHsp90 set2	tim23-1 confirm
Cc1ccc(C(=O)Nc2nc(-c3ccccn3)cs2)s1	62*	1	10	12	73	55*
S=C1NC2(CCCCC2)NN1c1ccccc1	-31	-32	2	5	-5	/
COc1cccc(/C=C/C(=O)c2ccc3c(c2)OCO3)c1OC	53*	33	26	12	2	54*
COc1ccc(NC(=O)CN2C(=O)NC(C)(C3CC3)C2=O)cc1S(=O)(=O)N1CCCCC1 (centres undefined)	6	-1	-2	1	-5	/
NNc1nc2ccc(F)cc2s1	20	5	13	0	2	/
CC(C)(Oc1ccc(Cl)cc1)C(=O)NCc1ccncc1	6	5	13	-9	2	/
CC1=NN(c2ccccc2)C(=O)/C1=C/c1cccs1	57*	21	7	-6	24	52*
CCOc1ccc(C(Nc2cccnc2)c2cc(Cl)c3cccnc3c2O)cc1 (centres undefined)	56*	12	39	5	106*	69*
COCCn1c(SCC(=O)NN2C(=O)NC(C)(c3ccccc3)C2=O)nnc1-c1ccncc1 (centres undefined)	8	2	0	-1	-9	/
O=C(Cn1ncc2c1-c1ccccc1OC2)Nc1nc2ccccc2s1	62*	27	12	-5	-4	57*
CN(C)CCN[C@H]1CCC2C3CC=C4C[C@@H](O)CC[C@]4(C)C3CC[C@@]21C (some centres undefined)	-18	-59	-25	8	-43	/
OC(COc1ccc(Br)cc1)Cn1ccnc1 (centres undefined)	-6	0	7	-6	5	/
Cc1ccc(S(=O)(=O)Nc2cccnc2Oc2ccc(Cl)cc2)cc1	46	22	10	-1	10	/
COc1ccc(N2C(=O)CC(NCc3cccs3)C2=O)cc1 (centres undefined)	55*	1	-4	-1	-24	13
CC1(C)CC(=O)C=C(c2cccc(Cl)c2O)C1	59*	17	-1	-1	-9	53*
Oc1ccc(/C=N/Nc2cccc3cccnc23)c(O)c1	58*	19	-4	22	-1	57*
CC(=O)c1ccc(OCCCN2CCCCC2)cc1	2	6	12	-5	-10	/
CC1CCCN(S(=O)(=O)c2ccc3[nH]c4c(c3c2)CCCC4)C1 (centres undefined)	56*	33	32	1	30	56*
N#CC(c1ccc(O)cc1)N1CCN(C(C#N)c2ccc(O)cc2)CC1 (centres undefined)	/	/	/	-7	-28	/
Cc1ccc(NC2CCCN(C(=O)CN3C(=O)c4ccccc4C3=O)C2)cc1C (centres undefined)	8	9	18	-8	5	/
CC(C)NC(=S)N/N=C/C1=CCC2CC1C2(C)C (centres undefined)	56*	29	23	4	2	28
Cc1ccc2c(c1)C(=O)C(=O)N2c1ccc(Cl)cc1	66*	24	13	2	5	75*
O=C(Nc1nccs1)c1ccc(Cl)s1	70*	30	25	-3	13	57*
C=CCc1cccc(/C=N/NC(=O)CNc2cccc3ccccc23)c1O	57*	19	27	6	-31	73*
O=C(Nc1ccc2oc(-c3ccccc3)nc2c1)c1cccnc1	56*	29	13	10	15	71*
SMILES	tim23-1 inh	TIM10 inh	tim10-1 inh	Beta2AR agonist	PfHsp90 set2	tim23-1 confirm
CN(C(=O)CSc1cc(C(=O)c2nccn2C)c2ccccc2n1)c1ccccc1	50*	29	17	16	5	41*
CC(=O)Nc1ccc(S(=O)(=O)Nc2cc(S(=O)(=O)N3CCCCC3)ccc2O)cc1	-3	-6	-19	-1	/	/
CC(C)(C)c1nnc(N/N=C/c2ccccc2O)n(N)c1=O	62*	37	34	3	-22	47*
Nc1c(C(=O)Nc2ccc3c(c2)OCCO3)nnn1Cc1ccccc1Cl	66*	-18	8	4	83*	42*
COc1ccc(C(=O)N/C(N)=N/c2nc3ccccc3o2)cc1	4	11	18	-15	38	/
CCOC(=O)C1=C(C)NC(C)=C(C(=O)OCC)C1C(=O)OCC(=O)NCc1ccccc1OC	17	-1	13	8	/	/
Cc1ccccc1C(=O)N1CCC2CC1c1cc(Cl)ccc12 (centres undefined)	/	/	/	-3	13	/
COc1ccc(OC)c(NC(=O)C2CCN(S(=O)(=O)c3ccc4c(c3)CC(C)N4C(C)=O)CC2)c1 (centres undefined)	22	2	9	1	1	/
CC(C)C1Cc2c(sc3ncnc(NN)c23)CO1 (centres undefined)	52*	7	30	15	-38	27
O=S1(=O)N[C@@H](Cc2ccccc2)COc2cc(Br)ccc21	70*	3	26	-9	11	42*
Cc1c(NCc2cc(Cl)cc(Cl)c2O)c(=O)n(-c2ccccc2)n1C	55*	36	35	4	-26	38
CCC(C)Sc1cccc(-c2nc3cnccn3c2NC2CCCCC2)c1 (centres undefined)	50	19	21	-9	19	41*
Cc1ccccc1CS(=O)(=O)c1ncc(Cl)c(C(=O)Nc2ccc(F)cc2)n1	62*	6	-1	29	114*	-23
CC(=O)c1ccc(NC(=S)NC(=O)/C=C/c2ccco2)cc1	4	10	6	-2	-7	/
CCCCC[C@@H]1C=C(C(=O)O)[C@H](c2ccc3c(c2)OCO3)N1S(=O)(=O)c1ccc(C)cc1	9	7	4	-2	-9	/
O=C(Nc1ccc(Cl)cc1)Nc1ccccc1Sc1ncc([N+](=O)[O-])s1	54*	5	-13	22	-18	72*
CN(Cc1ccccc1)C(=O)CN1CCN(S(=O)(=O)c2ccc(Cl)c(Cl)c2)CC1	52*	16	19	-3	21	33
COc1ccc(CC2=CC(=O)c3ccccc3C2=O)cc1	66*	36	30	56*	4	75*
Cc1ccc(C2(c3ccc(C)cc3)CC2C(=O)Nc2ccc([N+](=O)[O-])cc2O)cc1 (centres undefined)	50*	27	-25	18	29	18
Clc1ccc(OCCn2cnc3ccccc32)c(Cl)c1	54*	7	24	-15	-13	28
CC1Cc2ccccc2N1C(=O)CSc1nnc2c(n1)[nH]c1ccc(F)cc12 (centres undefined)	12	6	22	-8	-23	/
Cc1c(O)c(CN2CCCC2)cc2c3c(c(=O)oc12)CCC3	53*	9	20	2	7	36
Cc1[nH][nH]c(=O)c1C(c1ccc(-c2ccc(Cl)c(C(=O)O)c2)o1)c1c(C)[nH][nH]c1=O	/	/	/	-3	2	/
O=C1c2ccccc2/C(=C\c2ccc3[nH]ccc3c2)N1c1ccccc1	63*	34	35	-1	9	53*
